Results as given in PubChem BioAssay (NCI).
Compounds without any hit were thinned out: in the full panel of roughly 83,000, 20% have a hit.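 Treatment: one concentration, 48 hours, 96-well format. Scoring: percent growth, with anything below 10 considered active.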 Calls of active or inactive are those of the source.

Legend:
Assay in all cases: NCI-60 one-dose screen, 48 h (100 = growth as untreated, 0 = no growth, -100 = all killed)
Conditions in all cases: 10 µM unless noted
MDA-MB-435 melanoma = test system: MDA-MB-435 melanoma
SW-620 colon = test system: SW-620 colon
MCF7 breast = test system: MCF7 breast
HCT-116 colon = test system: HCT-116 colon
HCC-2998 colon = test system: HCC-2998 colon
KM12 colon = test system: KM12 colon
BT-549 breast = test system: BT-549 breast

Measured: growth

CC[C@H](Nc1nc(N)nc(C)c1C#N)c1nc2cccc(CN(C)c3ncc(C(=O)NO)cn3)c2c(=O)n1-c1ccccc1
inactive: MCF7 breast 10.8% | KM12 colon 16.4%
active: MDA-MB-435 melanoma -3.69% | SW-620 colon 3.51% | HCT-116 colon -19.7% | HCC-2998 colon -7.29%

Cn1c(=O)[nH]c(=O)c2nc3c(nc21)-c1ccccc1C3=O
inactive: BT-549 breast 104% | MDA-MB-435 melanoma 100% | SW-620 colon 105% | MCF7 breast 87.2% | HCT-116 colon 102% | HCC-2998 colon 101% | KM12 colon 103%

C[C@H]1[C@H](C)CC[C@]2(C(=O)NCCNCCN)CC[C@]3(C)C(=CC[C@@H]4[C@@]5(C)CCC(=O)C(C)(C)[C@@H]5CC[C@]43C)[C@H]12
active: MDA-MB-435 melanoma -75.7% | SW-620 colon -74.7% | HCC-2998 colon -43.7%
inactive: BT-549 breast 92.3% | MCF7 breast 12.6% | KM12 colon 11.4%

Ic1ccc(Nc2nc3nonc3nc2Nc2ccc(I)cc2)cc1
inactive: SW-620 colon 13.8%
active: BT-549 breast -21.7% | MDA-MB-435 melanoma 6.04% | MCF7 breast 3.42% | HCT-116 colon 0.308% | HCC-2998 colon 8.32% | KM12 colon 7.87%

C1CCC(N2CN3c4nonc4N4CN(C5CCCCC5)CN5c6nonc6N(C2)C3C45)CC1 (centres undefined)
inactive: BT-549 breast 99.8% | MDA-MB-435 melanoma 100% | SW-620 colon 92.8% | MCF7 breast 89.1% | HCC-2998 colon 98.4% | KM12 colon 98.8%

CCCCCCCCn1ccc2cc(NC(=O)CN=[N+]=[N-])ccc21
inactive: BT-549 breast 86.5% | MDA-MB-435 melanoma 108% | SW-620 colon 101% | MCF7 breast 91.1% | HCT-116 colon 97.5% | HCC-2998 colon 117% | KM12 colon 99.4%

O=C1CCCCN1c1ccc(C2=NCCCN2)cc1
inactive: BT-549 breast 89.6% | MDA-MB-435 melanoma 96.9% | SW-620 colon 85.7% | MCF7 breast 84.2% | HCC-2998 colon 109% | KM12 colon 90%

CS(=O)(=O)Nc1cc(-c2ccc3ncnc(Nc4ccc5c(cnn5Cc5ccncc5)c4)c3c2)cnc1Cl
inactive: BT-549 breast 16.1% | MDA-MB-435 melanoma 63.2% | SW-620 colon 68.6% | MCF7 breast 31.3% | HCT-116 colon 75.2% | HCC-2998 colon 73.7% | KM12 colon 93.4%

CC(=O)c1sc(-c2ccc(F)cc2)cc1O
inactive: BT-549 breast 93.8% | MDA-MB-435 melanoma 96.1% | SW-620 colon 106% | MCF7 breast 94.5% | HCT-116 colon 95.3% | HCC-2998 colon 103% | KM12 colon 95.6%

CN(C)/C(N)=N/N=C(\c1ccccc1)c1ccccn1
inactive: BT-549 breast 99.8% | MDA-MB-435 melanoma 113% | SW-620 colon 104% | MCF7 breast 105% | HCT-116 colon 89.5% | HCC-2998 colon 94.3% | KM12 colon 99.1%

c1ccc2cc(Cn3cc(CSc4nc5ccccc5s4)nn3)ccc2c1
inactive: BT-549 breast 96.3% | MDA-MB-435 melanoma 105% | SW-620 colon 94.5% | MCF7 breast 91.7% | HCT-116 colon 96.3% | HCC-2998 colon 102% | KM12 colon 100%

C=CN(C(=O)N1CCN(c2cc3c(cc2F)c(=O)c(C(=O)O)cn3C2CC2)CC1)c1nc(-c2ccccc2)cs1
inactive: BT-549 breast 101% | MDA-MB-435 melanoma 96.4% | SW-620 colon 112% | MCF7 breast 94.8% | HCT-116 colon 86% | HCC-2998 colon 103% | KM12 colon 104%

CCN(CCNc1ccc(C)c2sc3cc(Cl)ccc3c(=O)c12)CC(C)(C)O
inactive: BT-549 breast 84.9% | MDA-MB-435 melanoma 35.2% | SW-620 colon 82.2% | MCF7 breast 58.5% | HCT-116 colon 50.6% | HCC-2998 colon 39.6% | KM12 colon 40.5%

Cc1cc(C)c2c(c1)N(C)c1ncnc(-n3c(C)nc4cc(C)ccc43)c1CC2C (centres undefined)
active: MDA-MB-435 melanoma 2.51%
inactive: BT-549 breast 59.2% | SW-620 colon 19.6% | MCF7 breast 18.7% | HCT-116 colon 17.4% | HCC-2998 colon 76.1% | KM12 colon 38.7%

CCOc1ccc(NC(=O)Nc2ccc(OCC)cc2)cc1
inactive: BT-549 breast 113% | MDA-MB-435 melanoma 109% | SW-620 colon 116% | MCF7 breast 94.5% | HCT-116 colon 106% | HCC-2998 colon 103% | KM12 colon 102%

CS(=O)(=O)Nc1cc(-c2ccc3ncnc(Nc4ccc5c(cnn5Cc5ccccc5F)c4)c3c2)cnc1Cl
inactive: BT-549 breast 14.6% | MDA-MB-435 melanoma 43.6% | SW-620 colon 46.8% | MCF7 breast 13.9% | HCC-2998 colon 59.3% | KM12 colon 71.5%

Cc1cccc(-c2nc(C(C)C)sc2-c2ccnc(NCCCNS(=O)(=O)c3ccc(Cl)cc3)c2)c1
inactive: BT-549 breast 74.8% | MDA-MB-435 melanoma 80% | SW-620 colon 56.6% | MCF7 breast 53.8% | HCT-116 colon 54.4% | HCC-2998 colon 75.2% | KM12 colon 58.1%

CCOC(=O)NC(=S)n1oc(=O)c2ccccc21
inactive: BT-549 breast 111% | SW-620 colon 97.5% | MCF7 breast 100% | HCT-116 colon 101% | HCC-2998 colon 101% | KM12 colon 103%

C/C(=N\Nc1ccccc1)c1ccc(NC2=CC(=O)c3ccccc3C2=O)cc1
inactive: BT-549 breast 76.3% | SW-620 colon 48.4% | MCF7 breast 30.4% | HCT-116 colon 51% | HCC-2998 colon 77.9% | KM12 colon 43.7%
active: MDA-MB-435 melanoma -80.3%

O=C1CCC(C(=O)N/N=C/c2cc(F)ccc2F)N1 (centres undefined)
inactive: BT-549 breast 103% | MDA-MB-435 melanoma 100% | SW-620 colon 106% | MCF7 breast 93.4% | HCT-116 colon 103% | HCC-2998 colon 107% | KM12 colon 104%

C=C(C)[C@@H]1CC[C@]2(C(=O)N3CCNCC3)CC[C@]3(C)[C@H](CC[C@@H]4[C@@](C)(CCC(=O)N5CCNCC5)[C@H](C(=C)C)CC[C@]43C)[C@@H]12
inactive: BT-549 breast 88.5% | MDA-MB-435 melanoma 74% | MCF7 breast 26.4% | HCC-2998 colon 81% | KM12 colon 51.2%
active: SW-620 colon -14.4% | HCT-116 colon -56.1%

COc1cc(/C=C2\C(=O)N(CCCOc3cc(O)c4c(=O)cc(-c5ccccc5)oc4c3)c3ccccc32)cc(OC)c1O
inactive: BT-549 breast 49.7% | SW-620 colon 38.4% | MCF7 breast 48.9% | HCT-116 colon 63.7% | HCC-2998 colon 82.9% | KM12 colon 62.2%
active: MDA-MB-435 melanoma -35.1%

CCOC(=O)c1nnn(-c2no[n+]([O-])c2-c2ccc(OC)cc2)c1COc1cccc2cccnc12
active: BT-549 breast -14.7% | MDA-MB-435 melanoma 9.72% | HCT-116 colon 9.49%
inactive: SW-620 colon 26% | MCF7 breast 15.2% | HCC-2998 colon 55.4% | KM12 colon 19.7%

O=C(NCCN1CCOCC1)OCc1ccc2c(Cl)cc(Cl)c(O)c2n1
inactive: BT-549 breast 83% | MDA-MB-435 melanoma 65.8% | SW-620 colon 87.6% | MCF7 breast 51% | HCT-116 colon 39.1% | HCC-2998 colon 83.5% | KM12 colon 53.2%

CCOC(=O)CC[C@H](NC(=O)c1ccc(N(C)Cc2cnc3nc(N)nc(N)c3n2)c2ccccc12)C(=O)OCC
inactive: MDA-MB-435 melanoma 37.4% | SW-620 colon 22% | MCF7 breast 18.4% | HCT-116 colon 20.4% | HCC-2998 colon 35.6% | KM12 colon 23.8%

COC1/C=C/OC2(C)Oc3c(C)c(O)c4c(O)c(c(/C=N/N(c5ccccc5)c5ccccc5)c(O)c4c3C2=O)NC(=O)C(C)=C/C=C/C(C)C(O)C(C)C(O)C(C)C(OC(C)=O)C1C (centres undefined)
inactive: BT-549 breast 88.9% | MDA-MB-435 melanoma 67.9% | MCF7 breast 32.8% | HCC-2998 colon 71.1% | KM12 colon 55.6%
active: SW-620 colon 4.75%

COc1ccc2cc(C(=O)N3CCC([C@@H](C)C(=O)NCc4ccc5c(c4)OCO5)CC3)[nH]c2c1
inactive: BT-549 breast 16% [50 µM] | MDA-MB-435 melanoma 65.9% [50 µM] | SW-620 colon 103% [50 µM] | MCF7 breast 46.8% [50 µM] | HCT-116 colon 33.6% [50 µM] | HCC-2998 colon 83% [50 µM] | KM12 colon 79.1% [50 µM]

O=C1/C(=C/c2ccc(Cl)cc2)CN(C(=O)C(Cl)Cl)C/C1=C\c1ccc(Cl)cc1
active: BT-549 breast -82.6% | MDA-MB-435 melanoma -95.3% | SW-620 colon -78.9% | MCF7 breast -70.8% | HCT-116 colon -86.6% | HCC-2998 colon -91.8% | KM12 colon -81.9%

N#Cc1c(-c2ccccc2)nc2c(c(-c3ccccc3)nn2-c2ccccc2)c1-c1ccc(N2CCCCC2)cc1
inactive: BT-549 breast 104% | MDA-MB-435 melanoma 99.9% | SW-620 colon 99.2% | MCF7 breast 100% | HCT-116 colon 94.2% | HCC-2998 colon 107% | KM12 colon 103%

Cc1cn(C)cn1
inactive: BT-549 breast 101% | MDA-MB-435 melanoma 98.4% | SW-620 colon 108% | MCF7 breast 94.9% | HCT-116 colon 105% | HCC-2998 colon 108% | KM12 colon 105%

CCn1cc(C(=O)N/N=C/c2ccccc2)c(=O)c2cc(F)c(N3CCNC(C)C3)c(F)c21 (centres undefined)
active: MDA-MB-435 melanoma -88.1% | SW-620 colon -81.1% | MCF7 breast -84.4% | HCC-2998 colon -82.9% | KM12 colon -89.4%
inactive: BT-549 breast 77.8% | HCT-116 colon 57.6%

CCOC(=O)c1cnn(CC(C)O)c1NC(=O)NCc1cccc(F)c1 (centres undefined)
inactive: BT-549 breast 101% | SW-620 colon 102% | MCF7 breast 104% | HCT-116 colon 84% | HCC-2998 colon 94.9% | KM12 colon 106%

Cc1cc2oc(/C=C/c3ccccc3)cc(=O)c2c(C)c1Cl
inactive: BT-549 breast 101% | MDA-MB-435 melanoma 95.9% | SW-620 colon 100% | MCF7 breast 98% | HCC-2998 colon 106% | KM12 colon 109%

c1csc(-c2cn3nc(-c4c[nH]c5ccccc45)sc3n2)c1
active: MDA-MB-435 melanoma -38.4%
inactive: BT-549 breast 38% | SW-620 colon 22.5% | MCF7 breast 13% | HCT-116 colon 14.7% | HCC-2998 colon 52.4% | KM12 colon 23.8%

COCC(=O)Oc1cc(-c2ccc(C)cc2C)c(OC(=O)COC)c(-c2ccc(C)cc2C)c1
inactive: BT-549 breast 56.6% | MDA-MB-435 melanoma 59.6% | SW-620 colon 43.2% | MCF7 breast 41% | HCT-116 colon 17.7% | HCC-2998 colon 88% | KM12 colon 44.8%

CCOc1ccc(/C=C/C(=O)c2cccc(OCCCOc3cccc(C(=O)/C=C/c4ccc(OCC)cc4)c3)c2)cc1
inactive: BT-549 breast 92.1% | MDA-MB-435 melanoma 79.7% | SW-620 colon 98% | MCF7 breast 84.5% | HCT-116 colon 81.7% | HCC-2998 colon 94.9% | KM12 colon 93%

COc1nc(/C=C\Nc2ccc3c(c2)OCCOCCOCCOCCO3)nc(OC)n1
inactive: BT-549 breast 92.9% | MDA-MB-435 melanoma 94.8% | SW-620 colon 94% | MCF7 breast 93% | HCT-116 colon 95.2% | HCC-2998 colon 98.2% | KM12 colon 101%
